The values below come from PubChem BioAssay.

Active and inactive are the calls of the source.

A short description of test [1]: binders of probe aFSTL3 on microarray, primary screen, stem cell growth factor project, biochemical, small-molecule microarray, fluorescence 635/667 (AID 1064).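 Note: measures binding of the biotinylated anti-FSTL3 antibody to printed compounds.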 The settings on record: higher = more signal.
Test [2] can be described thus: binders from COS7 lysate, DM2A8 probe, primary screen, torsin A project, cell lysate, small-molecule microarray, fluorescence 635/667 (AID 1065). The settings on record: higher = more signal, COS7 lysate expressing mutant human TOR1A.
Test [3] is described as follows: binders of probe aFGF2 on microarray, primary screen, stem cell growth factor project, biochemical, small-molecule microarray, fluorescence 635/667 (AID 1067).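 Note: measures binding of biotinylated aFGF2 protein to printed compounds on slides; z-score merges feature fluorescence and signal-to-noise across triplicate slides.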 The settings on record: higher = more signal.
Test [4] is described as follows: binders of probe aFGF10 on microarray, primary screen, stem cell growth factor project, biochemical, small-molecule microarray, fluorescence 635/667 (AID 1071).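 Note: score merges 667 nm spot intensity and signal to noise from triplicate slides.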 The settings on record: higher = more signal.
Test [5] addresses Neurogenic locus notch homolog protein 2 (Homo sapiens) (UniProt Q04721). The test can be described thus: Notch2 binders on small-molecule microarrays, primary screen, biochemical, small-molecule microarray, 635 nm fluorescence, stem cell growth factors (AID 1073). The settings on record: Notch2 binding, higher = more signal.
Test [6] deals with Pro-neuregulin-1, membrane-bound isoform (Homo sapiens) (UniProt Q02297). Put plainly: NRG1 binders on small-molecule microarrays, primary screen, psychiatric disease protein project, biochemical, small-molecule microarray, fluorescence 635/667 (AID 1075).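 Note: score combines 667 nm spot fluorescence with signal to noise.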 The settings on record: NRG1 binding, 635 nm fluorescence, higher = more signal.
For test [7], the system named is Neuregulin-1 EGF-like domain. Put plainly: binders of neuregulin-1 EGF-like domain, primary screen, biochemical, small-molecule microarray, 635 nm fluorescence (AID 1081).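 Note: binding of the protein to compounds printed on small-molecule microarray slides.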 The settings on record: small-molecule microarray binding, higher = more signal.
The nature of test [8]: FRG1 promoter luciferase signal modulators, primary screen, FRG1 inhibition for FSHD, cell-based, C2C12 myotubes, firefly/Renilla luciferase, luminescence (AID 1084). The settings on record: higher = more signal, called active from +8 up or from −8 down.
Test [9] in a line: binders of probe aFST on microarray, primary screen, stem cell growth factor project, biochemical, small-molecule microarray, fluorescence 635/667 (AID 1086).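 Note: score merges 667 nm fluorescence with signal-to-noise of each printed compound spot.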 The settings on record: higher = more signal.
Test [10] is described as follows: binders of probe aHhip on microarray, primary screen, stem cell growth factor project, biochemical, small-molecule microarray, fluorescence 635/667 (AID 1087).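 Note: score merges spot fluorescence at 667nm with spot signal to noise ratio.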 The settings on record: higher = more signal.
Test [11] concerns PRMT1 (protein arginine N-methyltransferase 1). The test can be described thus: PRMT1 binders on small-molecule microarrays, primary screen, biochemical, small-molecule microarray, 635 nm fluorescence (AID 1088).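 Note: binding of Prmt1 protein to compounds spotted on small-molecule microarray slides.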 The settings on record: small-molecule microarray binding, higher = more signal.
Test [12] is described as follows: yeast growth modulation, basal conditions, primary screen, YJM789 clinical isolate, OD600, 24 h (AID 1089).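 Note: growth of clinical yeast isolate S. cerevisiae YJM 789 seeded 1000 cells per well; test concentration not given here.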 The settings on record: S. cerevisiae YJM789 growth, higher = more signal, called active from +8 up or from −8 down.
The nature of test [13]: fission yeast growth modulation, primary screen, strain 972, OD600, 24 h, no modulator (AID 1090).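 Note: basal condition with compound alone and no growth modifier present; test concentration not given here.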 The settings on record: S. pombe 972 growth, higher = more signal, called active from +8 up or from −8 down.
A short description of test [14]: S. cerevisiae growth modulation with rapamycin, primary screen, strain BY4716, OD600, 96 h (AID 1091). Note: test concentration not given here. The settings on record: higher = more signal, called active from +8 up or from −8 down.
In test [15] the target is Torsin-1A-interacting protein 2 (Homo sapiens) (UniProt Q8NFQ8). The test can be described thus: LULL1 binders on small-molecule microarray, primary screen, cell lysate, human LULL1 lysate, 635/667 nm fluorescence (AID 1092).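 Note: probe is lysate of COS7 cells overexpressing human LULL1; score merges per-feature 667 nm fluorescence with signal-to-noise.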 The settings on record: hLULL1 lysate binding, 635 nm fluorescence, higher = more signal.
Test [16] is described as follows: E. coli growth modulation, two-sided OD650, primary screen, E. coli filamentation project, strain DRC41, 24 h (AID 1093).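 Note: MC1000 strain lacking acrAB efflux and sulA so SOS filamentation is blocked; test concentration not given here.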 The settings on record: OD650, 24 h, higher = more signal, called active from +8 up or from −8 down.
Test [17] is described as follows: small-molecule microarray binders of probe aLefty2, primary screen, biochemical, biotinylated probe, 635/667 nm fluorescence (AID 1094).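 Note: score merges spot fluorescence near 667 nm with spot signal-to-noise ratio.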 The settings on record: higher = more signal.
The subject of test [18] is Noggin (protein binding on small-molecule microarray). Put plainly: Noggin binders on small-molecule microarray, primary screen, biochemical, 635/667 nm fluorescence (AID 1095).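 Note: score merges 667 nm feature fluorescence with signal to noise over triplicate slides.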 The settings on record: 635 nm fluorescence, higher = more signal.
Test [19] concerns the target Neurogenic locus notch homolog protein 3 (Homo sapiens) (UniProt Q9UM47). The test can be described thus: NOTCH3 binders on small-molecule microarray, primary screen, biochemical, 635/667 nm fluorescence (AID 1096). The settings on record: NOTCH3 binding, 635 nm fluorescence, higher = more signal.
Test [20] is described as follows: small-molecule microarray binders of probe aEGFR, primary screen, biochemical, biotinylated probe, 635/667 nm fluorescence (AID 1097).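 Note: probe is a biotinylated anti-EGFR antibody binding compounds printed on slides; score combines fluorescence near 667 nm and signal to noise of each spot.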 The settings on record: higher = more signal.

Chain of Torsin-1A-interacting protein 2 (Homo sapiens) (Q8NFQ8 whole entry, looked up): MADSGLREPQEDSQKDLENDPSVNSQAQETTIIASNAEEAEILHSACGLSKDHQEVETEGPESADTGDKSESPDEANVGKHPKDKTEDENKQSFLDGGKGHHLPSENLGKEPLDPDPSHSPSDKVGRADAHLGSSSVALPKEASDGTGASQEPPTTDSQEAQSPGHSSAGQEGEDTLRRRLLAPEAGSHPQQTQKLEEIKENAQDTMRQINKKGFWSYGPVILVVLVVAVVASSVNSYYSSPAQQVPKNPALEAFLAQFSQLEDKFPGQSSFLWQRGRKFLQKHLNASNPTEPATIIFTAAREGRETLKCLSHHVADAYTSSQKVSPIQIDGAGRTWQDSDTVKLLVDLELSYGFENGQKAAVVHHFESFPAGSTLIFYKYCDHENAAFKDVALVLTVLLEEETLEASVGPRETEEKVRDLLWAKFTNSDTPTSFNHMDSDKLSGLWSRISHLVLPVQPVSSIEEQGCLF
Chain of Neurogenic locus notch homolog protein 3 (Homo sapiens) (Q9UM47 whole entry, looked up): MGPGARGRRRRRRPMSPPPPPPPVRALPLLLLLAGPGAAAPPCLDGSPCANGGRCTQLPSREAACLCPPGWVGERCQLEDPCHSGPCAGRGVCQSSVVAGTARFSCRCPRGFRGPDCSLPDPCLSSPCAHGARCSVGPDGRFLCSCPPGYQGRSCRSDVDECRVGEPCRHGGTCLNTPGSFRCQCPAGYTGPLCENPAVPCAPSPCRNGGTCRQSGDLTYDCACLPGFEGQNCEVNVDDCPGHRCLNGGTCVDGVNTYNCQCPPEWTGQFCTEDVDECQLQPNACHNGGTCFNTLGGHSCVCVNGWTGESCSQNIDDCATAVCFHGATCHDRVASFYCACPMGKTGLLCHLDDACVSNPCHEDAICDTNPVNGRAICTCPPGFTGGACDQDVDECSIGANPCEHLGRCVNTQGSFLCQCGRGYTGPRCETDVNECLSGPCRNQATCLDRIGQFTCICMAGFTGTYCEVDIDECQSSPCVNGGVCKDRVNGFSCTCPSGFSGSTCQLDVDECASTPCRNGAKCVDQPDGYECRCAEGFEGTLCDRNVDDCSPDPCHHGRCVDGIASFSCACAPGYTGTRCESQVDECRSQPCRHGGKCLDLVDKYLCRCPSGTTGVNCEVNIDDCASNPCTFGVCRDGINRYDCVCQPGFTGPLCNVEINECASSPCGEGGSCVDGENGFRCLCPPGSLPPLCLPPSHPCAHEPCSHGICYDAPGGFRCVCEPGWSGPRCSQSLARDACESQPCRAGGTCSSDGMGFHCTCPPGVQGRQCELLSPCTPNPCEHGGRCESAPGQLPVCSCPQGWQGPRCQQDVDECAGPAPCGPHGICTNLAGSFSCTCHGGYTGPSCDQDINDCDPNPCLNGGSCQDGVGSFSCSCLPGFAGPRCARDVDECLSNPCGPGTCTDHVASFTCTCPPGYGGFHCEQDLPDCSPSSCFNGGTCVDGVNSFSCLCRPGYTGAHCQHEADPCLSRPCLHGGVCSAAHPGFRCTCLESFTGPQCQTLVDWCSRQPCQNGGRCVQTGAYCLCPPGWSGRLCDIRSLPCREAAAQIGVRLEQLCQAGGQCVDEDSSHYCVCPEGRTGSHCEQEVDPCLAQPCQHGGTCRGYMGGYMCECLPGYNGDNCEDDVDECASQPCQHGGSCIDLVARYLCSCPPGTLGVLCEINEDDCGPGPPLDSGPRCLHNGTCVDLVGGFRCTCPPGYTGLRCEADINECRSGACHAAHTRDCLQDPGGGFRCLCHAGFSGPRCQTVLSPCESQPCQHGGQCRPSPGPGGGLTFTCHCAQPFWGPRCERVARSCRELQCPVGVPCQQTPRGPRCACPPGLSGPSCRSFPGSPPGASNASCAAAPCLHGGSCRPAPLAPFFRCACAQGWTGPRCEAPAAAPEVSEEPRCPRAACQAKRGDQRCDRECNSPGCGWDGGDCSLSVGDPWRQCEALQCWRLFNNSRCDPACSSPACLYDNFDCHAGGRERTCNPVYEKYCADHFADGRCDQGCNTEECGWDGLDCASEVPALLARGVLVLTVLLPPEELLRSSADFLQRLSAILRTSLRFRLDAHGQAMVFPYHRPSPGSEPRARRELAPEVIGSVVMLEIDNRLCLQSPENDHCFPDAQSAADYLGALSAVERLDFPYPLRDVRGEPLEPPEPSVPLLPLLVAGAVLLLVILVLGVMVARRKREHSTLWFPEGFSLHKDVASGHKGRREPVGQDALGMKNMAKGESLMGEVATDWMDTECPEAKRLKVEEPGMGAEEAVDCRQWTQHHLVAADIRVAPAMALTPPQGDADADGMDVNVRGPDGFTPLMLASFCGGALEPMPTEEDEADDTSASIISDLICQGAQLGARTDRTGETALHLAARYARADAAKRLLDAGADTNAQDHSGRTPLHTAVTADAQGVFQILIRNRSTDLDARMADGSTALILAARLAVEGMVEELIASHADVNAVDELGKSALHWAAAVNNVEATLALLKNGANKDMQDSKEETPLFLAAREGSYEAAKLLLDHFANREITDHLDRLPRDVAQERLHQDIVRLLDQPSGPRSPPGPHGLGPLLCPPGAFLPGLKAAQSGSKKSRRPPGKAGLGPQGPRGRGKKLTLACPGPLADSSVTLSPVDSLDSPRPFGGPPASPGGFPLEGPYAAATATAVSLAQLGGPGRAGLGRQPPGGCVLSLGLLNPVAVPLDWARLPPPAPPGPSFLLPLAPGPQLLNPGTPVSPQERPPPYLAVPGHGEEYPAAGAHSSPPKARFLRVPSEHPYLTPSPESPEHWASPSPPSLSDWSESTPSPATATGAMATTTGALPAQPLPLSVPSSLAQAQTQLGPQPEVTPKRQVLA
Chain of Pro-neuregulin-1, membrane-bound isoform (Homo sapiens) (Q02297 whole entry, looked up, the tested form may be a part, canonical isoform): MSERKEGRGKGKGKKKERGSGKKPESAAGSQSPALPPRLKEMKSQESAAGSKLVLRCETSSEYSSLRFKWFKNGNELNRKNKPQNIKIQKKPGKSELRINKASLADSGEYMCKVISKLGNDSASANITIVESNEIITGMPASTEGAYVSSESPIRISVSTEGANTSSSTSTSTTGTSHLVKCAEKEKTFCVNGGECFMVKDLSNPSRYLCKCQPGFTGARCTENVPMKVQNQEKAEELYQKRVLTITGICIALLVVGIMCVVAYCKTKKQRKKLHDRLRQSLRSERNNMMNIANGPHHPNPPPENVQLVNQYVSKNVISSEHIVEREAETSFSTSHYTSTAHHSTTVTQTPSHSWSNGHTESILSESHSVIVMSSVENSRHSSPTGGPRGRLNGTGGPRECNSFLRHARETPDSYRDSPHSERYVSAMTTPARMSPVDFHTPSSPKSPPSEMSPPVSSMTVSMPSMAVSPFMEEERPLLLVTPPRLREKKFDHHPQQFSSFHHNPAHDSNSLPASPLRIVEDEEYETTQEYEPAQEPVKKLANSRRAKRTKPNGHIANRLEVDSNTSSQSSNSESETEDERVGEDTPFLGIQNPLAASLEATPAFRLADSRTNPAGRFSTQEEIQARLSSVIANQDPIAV

Regarding `CCCC=C(CCC)[C@@H](NS(=O)(=O)CC)c1ccccc1`, the composite z-score in [1] was -0.14; in [2], -0.534; in test [3], 0.0583; in [4], 0.576; in test [5], 1.15; in test [6], 0.808. Also, the composite z-score was 1.09 in test [7]; 0.725 in test [9]; -0.0645 in test [10]; 1.17 in test [11]; 2.57 in test [15]; 0.195 in test [17]. The composite z-score in [18] was 0.222; in test [19], 1.16; in test [20] it was 0.0093. Also, the z-score was 1.33 (inactive) in [8]; 0.472 (inactive) in [12]; 1.22 (inactive) in test [13]; 0.565 (inactive) in [14]; -0.66 (inactive) in test [16].
Consider `CCN(CC)c1ccc(N2CC=CC34O[C@@H]5/C=C\CCCOC(=O)C5[C@H]3C(=O)N(CCCCCO)[C@@H]4C2=O)cc1` (stereo not given in full), for which the composite z-score in test [1] is 0.0158; in test [2] it was -1.53; in test [3] it was -0.205; in test [4] it was -1.03; in test [5], -1.2; in [6] it was 1.04. Besides, the composite z-score in test [7] is 0.516; in test [9], -0.663; in test [10] it was -0.0994; in [11], -0.752; in [15], 0.45; in [17], -0.231. The composite z-score in test [18] was -0.873; in test [19], -0.404; in [20], -0.216. For the same molecule, the z-score is 0.609 (inactive) in test [8]; -0.177 (inactive) in [12]; -0.691 (inactive) in [13]; -0.624 (inactive) in test [14]; -0.838 (inactive) in test [16].
As to `COC(=O)[C@@]1(Cc2ccccc2)[C@H]2c3cc(C(=O)N(C)C)n(Cc4ccccn4)c3C[C@H]2CN1C(=O)c1ccccc1`, the composite z-score was 0.907 in test [1]; 1.6 in test [2]; 0.305 in [3]; 0.76 in [4]; 1.15 in test [5]; 2.33 in test [6]. Further, the composite z-score worked out at 1.31 in [7]; 1.27 in [9]; 0.0302 in [10]; 0.664 in [11]; 3.68 in test [15]; 0.506 in test [17]. For the same molecule, the composite z-score was -0.793 in [18], 1.11 in [19] and 0.309 in test [20]. Also, the z-score in [8] is 1.01 (inactive); in test [12] it was 0.249 (inactive); in [13], 0.87 (inactive); in [14], 0.963 (inactive); in test [16], -0.537 (inactive).
Consider `C=C(COC)C(=O)CC[C@H](OC(=O)c1ccccc1-c1ccccc1C(=O)O)c1ccc(CO)o1`, for which the composite z-score in test [1] was -0.326; in test [2] it was -0.192; in test [3], -0.128; in test [4], 0.738; in test [5], -0.532; in test [6], 0.844. Moreover, the composite z-score in test [7] is 1.33; in test [9], -0.118; in test [10], -0.0618; in [11], 1.56; in [15] it was 1.37; in [17], -0.216. Besides, the composite z-score in [18] is 0.757; in test [19], 0.391; in [20], -0.17. Moreover, the z-score was -0.362 (inactive) in [8]; -1.91 (inactive) in [12]; 0.436 (inactive) in [13]; 0.526 (inactive) in test [14]; 0.229 (inactive) in [16].
Turning to `C[N+](C)(C)CCCC[C@@H]1NC(=O)[C@H]2C[C@@H](C(=O)NCCCCCCN)[C@@H](c3cccc(OCCO)c3)N2C1=O`, the composite z-score in [1] was 1.71; in test [2] it was 1.85; in [3], 0.0852; in [4], 0.765; in test [5] it was 0.791; in test [6] it was 1.14. Also, the composite z-score in test [7] was 1.49; in [9] it was 0.592; in test [10], 1.13; in test [11] it was 1.54; in test [15], 3.06; in [17], 1.08. For the same molecule, the composite z-score is 1.15 in [18], 1.07 in test [19] and 0.693 in test [20]. Also, the z-score in test [8] was 0.029 (inactive); in [12] it was -0.0132 (inactive); in test [13], -0.87 (inactive); in test [14], -0.133 (inactive); in test [16] it was 0.27 (inactive).
